Sampled rows, rich in hits. Any-hit rate of the full collection: about 0.9%.
BJeLR viability: BJeLR cell viability reduction. BJeLR fibroblasts viability, CellTiterGlo ATP luminescence, 48 h; HRASV12, hTERT and SV40 LT/ST transformed. viability loss activity score, % (concentration not given with the values). 30,000 tested, 0.64% active; in the data active = viability loss activity score above about 50%;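 note: higher score means fewer live cells and less ATP luminescence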
A1 inh: A1 inhibition; MEF A1-2A-BIM cells, caspase-Glo luminescence, 3 h; percent of clofoctol signal, DMSO as zero; caspase activation, % (concentration not given with the values); 21,000 tested, 0.51% active; AID 2241;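 active = most replicate scores above 10, or exactly half above 10 with mean activity above 10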;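 note: effector caspase 3 and 7 activity cleaving a DEVD luciferin substrate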
* marks the source's active call; other numbers are inactive results; . = not tested or not shown.

SMILES	BJeLR viability	A1 inh
c1ccc2c(c1)cc1ccc3cccc4ccc2c1c34	-4	1
COc1ccccc1CN1CCN(Cc2ccccc2)CC1	2	0
Cc1cc(OCC(=O)N(C)C)c2c3c(c(=O)oc2c1)CCCC3	-8	0
CN1Cc2c(ccc3c2OCO3)[C@@H]2[C@H]1c1cc3c(cc1C[C@@H]2O)OCO3	41	2
c1ccc(C2N3CCCN2CC3)cc1 (configuration not stated)	-5	0
CO[C@H]1C[C@H](OC2CCC3(C)C4CCC5(C)C(C6=CC(=O)OC6)CC(OC(C)=O)C5(O)C4CC[C@H]3C2)O[C@@H](C)[C@@H]1O (some centres not stated)	99*	0
COC[C@H]1OC(=O)c2coc3c2[C@@]1(C)C1=C(C3=O)[C@@H]2CCC(=O)[C@@]2(C)C[C@H]1OC(C)=O	4	62*
CCN1C[C@@]2(COC)C3[C@@H](OC)[C@H]4[C@@H]1[C@@]3(C1C[C@]3(O)[C@H](OC(=O)c5ccccc5)C1[C@]4(OC(C)=O)[C@@H](O)[C@H]3OC)[C@@H](OC)C[C@H]2O (some centres not stated)	-3	0
C[C@@H]1O[C@@H](O[C@H]2C[C@@H](O)[C@]3(CO)C4C(CC[C@]3(O)C2)[C@@]2(O)CC[C@H](C3=CC(=O)OC3)[C@@]2(C)C[C@H]4O)[C@H](O)[C@H](O)[C@H]1O (some centres not stated)	119*	1
c1cncc(C2Nc3ccccc3-n3cccc32)c1 (configuration not stated)	-3	0
C=CCC1(NCCc2ccccc2)CCCCC1	-5	0
COc1cc[n+](OC(=O)N2CCCCC2)c(C)c1	4	0
CC(C)(C)c1cc(C=C(C#N)C#N)cc(C(C)(C)C)c1O	71*	-2
CC(=O)O[C@@H](c1nc2ccccc2c(=O)n1[C@@H]1C[C@@]2(OC1=O)c1ccccc1N1C(=O)[C@H](C)N(O)[C@@H]12)C(C)C	-5	0
CC(C)c1cc2c(cc1O)[C@@]1(C)CCCC(C)(C)[C@@H]1CC2O (some centres not stated)	4	0
CCN1C[C@]2(C)CC[C@H](OC)[C@@]34C1[C@@]1(OCO[C@@]15C[C@H](OC)[C@H]1C[C@]3(O)[C@@H]5[C@H]1OC)[C@@H](OC(C)=O)[C@H]24	-3	0
O=C(CCN1CCOCC1)NC=Nc1cccnc1	-1	1
CN1CCC2=C[C@H](O)[C@H]3OC(=O)c4cc5c(cc4[C@H]3[C@@H]21)OCO5	-10	0
COc1ccc2c3c1O[C@H]1[C@@H](O)CC=C4[C@@H](C2)N(C)CC[C@]431	-2	0
CC1=C(C(=O)OC(C)(C)C)C2(C(=O)Nc3ccccc32)C(C#N)=C(N)O1 (configuration not stated)	-4	.
COc1cc2c3c(c1OC)-c1c(ccc(O)c1O)CC3N(C)CC2 (configuration not stated)	2	1
C[C@H]1OC(O[C@H]2[C@@H](O)CC(O[C@H]3[C@@H](O)C[C@H](O[C@H]4CC[C@]5(C)C6CC[C@]7(C)[C@@H](C8=CC(=O)OC8)[C@@H](O)C[C@]7(O)[C@@H]6CC[C@@H]5C4)O[C@@H]3C)O[C@@H]2C)C[C@H](O)C1O (some centres not stated)	98*	0
O=C1CCCC2C3CC(CN12)[C@@H]1CCCCN1C3 (some centres not stated)	-8	1
COC(=O)C1=CO[C@H](C)[C@@H]2CN3CCC4(C(=O)Nc5ccccc54)C3C[C@H]12 (some centres not stated)	-3	1
CC(Cc1c[nH]c2ccccc12)N(Cc1ccccc1)Cc1ccccc1 (configuration not stated)	3	.
SMILES	BJeLR viability	A1 inh
CCOC(=O)c1cc(C(C)(C)C)nc(OC(=O)N(C)C)c1C#N	0	0
O=C1c2ccccc2-c2cccc3cccc1c23	74*	0
CO/C1=C/C(C)=C/[C@@H](C)[C@@H](O)[C@@H](C)C/C(C)=C/C=C\[C@H](OC)[C@@H]([C@@H](C)[C@@H](O)[C@H](C)[C@@]2(O)C[C@@H](O)[C@H](C)[C@@H](C(C)C)O2)OC1=O	52*	0
COC(=O)c1ccc(OP2(=O)COc3ccccc3OC2)cc1	-2	0
C[C@H]1O[C@@H](O[C@H]2[C@@H](O)C[C@H](O[C@H]3[C@@H](O)C[C@H](O[C@H]4CC[C@@]5(C)[C@H](CC[C@@H]6[C@@H]5CC[C@]5(C)[C@@H](C7=CC(=O)OC7)CC[C@]65O)C4)O[C@@H]3C)O[C@@H]2C)C[C@H](O)[C@@H]1O	134*	0
C=C1C(=O)O[C@@H]2/C=C(/C)CC/C=C(/C)C[C@@H](OC(=O)/C(=C/CO)CO)C12 (some centres not stated)	19	1
CN(C)c1ccc(/C=C/C=C2/C(=O)NC(=O)N(c3ccccc3)C2=O)cc1	60*	.

Assay outcomes deposited in PubChem by Broad Institute.
